The target in experiment [1] is 6-phosphogluconate dehydrogenase, decarboxylating (Homo sapiens) (UniProt P52209). Nature of the experiment: 6PGD enzyme inhibitors, primary screen, biochemical, human, recombinant enzyme, NADPH absorbance (AID 1159550). Conditions: recombinant 6PGD, NADPH absorbance 341 nm; at 10 µM; stronger effect = higher value.
Experiment [2] in a line: differential killing of epithelial or mesenchymal cells, primary screen, imaging, PC-3E GFP, TEM4-18 mCherry, co-culture (AID 1345086;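 active = compounds killing one labelled cell type while sparing the other, by normalised counts and ratio limits, not self-fluorescent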;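 for all read-outs here: cells exposed to compound for 72 h before imaging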;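 for red/green cell ratio (normalised): normalised mesenchymal count divided by normalised epithelial count so high means epithelial killing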). To be noted: imaging cell counts, at 1 µM; for red/green cell ratio (normalised): actives lie on both sides, counts scaled to control wells, 1 = unselective.
The nature of experiment [3]: liver-stage malaria parasite growth inhibition, primary screen, cell-based, HepG2, luciferase luminescence, HepG2 viability (AID 624349; in the data active = parasite load remaining mostly below about 12%, no sharp cut-off; inactive = mostly above about 10%;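 note: 100% = mean of DMSO negative control wells on the same plate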). Conditions: P. berghei liver stage in HepG2, luciferase luminescence, concentration not given here; parasite load remaining: stronger effect = lower value; viability: measured here: HepG2 viability without parasites.
Experiment [4] is described as follows: SU-DIPG-VI glioma cell viability, MIPE4.0 library, CellTiter-Glo luminescence, qHTS (AID 1347066; cut-off not given, nearly all actives have AC50 up to about 30 µM;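 note: cells exposed to compound for 48 hours before readout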). To be noted: CellTiter-Glo ATP luminescence.
Experiment [5] deals with Mitogen-activated protein kinase 7 (Homo sapiens) (UniProt Q13164). Nature of the experiment: ERK5 transactivation activators in reporter cells, primary screen, cell-based, HTS (AID 1508626;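 active = luciferase signal above three times the same-plate solvent-only control wells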;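 note: luciferase driven by Gal4-ERK5 fusion binding five Gal4 sites before minimal TATA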). To be noted: HeLa Gal4-ERK5 transactivation, 18 h, at 5 µM, stronger effect = higher value.
Sequence of Mitogen-activated protein kinase 7 (Homo sapiens) (Q13164 whole entry, looked up, the tested form may be a part): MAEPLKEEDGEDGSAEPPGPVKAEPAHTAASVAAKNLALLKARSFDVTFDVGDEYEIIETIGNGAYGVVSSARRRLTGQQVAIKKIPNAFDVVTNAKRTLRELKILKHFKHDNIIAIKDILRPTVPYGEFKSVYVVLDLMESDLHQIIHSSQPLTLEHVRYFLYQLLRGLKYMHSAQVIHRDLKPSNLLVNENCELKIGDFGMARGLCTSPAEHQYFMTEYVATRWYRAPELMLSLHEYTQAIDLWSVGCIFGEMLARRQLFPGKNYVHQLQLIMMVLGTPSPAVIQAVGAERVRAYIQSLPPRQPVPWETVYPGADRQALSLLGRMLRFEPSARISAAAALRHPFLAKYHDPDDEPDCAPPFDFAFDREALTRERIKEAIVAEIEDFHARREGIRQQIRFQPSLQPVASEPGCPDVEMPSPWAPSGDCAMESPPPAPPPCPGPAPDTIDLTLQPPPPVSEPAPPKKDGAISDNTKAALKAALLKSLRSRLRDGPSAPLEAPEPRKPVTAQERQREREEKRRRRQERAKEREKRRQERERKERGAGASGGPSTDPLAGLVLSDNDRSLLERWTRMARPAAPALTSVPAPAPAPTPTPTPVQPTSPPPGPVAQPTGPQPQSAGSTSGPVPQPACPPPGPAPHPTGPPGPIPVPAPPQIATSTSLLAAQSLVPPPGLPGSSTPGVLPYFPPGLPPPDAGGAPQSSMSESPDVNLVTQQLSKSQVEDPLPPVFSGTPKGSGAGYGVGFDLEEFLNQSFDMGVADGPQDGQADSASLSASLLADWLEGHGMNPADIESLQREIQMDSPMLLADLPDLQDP
Experiment [6] can be described thus: sensitizers of A549 cells to miR-34 induction, primary screen, imaging, A549 dox-inducible miR-34, nuclei and caspase counts (AID 1347080;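 active = compounds whose cell count with miR-34 switched on is under 0.7 times the count with it off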). To be noted: A549 miR-34 inducible, Hoechst nuclei count, 48 h.
Experiment [7] is described as follows: viability rescue of complex I mutant cybrids, primary screen, cell-based, galactose medium, ATP luminescence (AID 1645843;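 active = z-score of at least 1.8 in each of two replicates, scored against plate mean and spread of sample wells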;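 note: positive z means more ATP and so rescue of galactose-driven cybrid death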). Conditions: complex I mutant cybrid cells, 72 h, stronger effect = higher value.
Experiment [8] in a line: polyglutamine-triggered caspase-3 activation inhibitors, cell-based (AID 1583). Conditions: polyglutamine-induced caspase-3 activation, cell assay; stronger effect = higher value;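 tested at 10 µM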.
Experiment [9] is described as follows: suppressors of polyQ aggregation in yeast, 75Q-TubU reporter (AID 1593). Conditions: Yeast 75Q polyglutamine aggregation reporter.
Experiment [10] is described as follows: rescue of polyQ-huntingtin neuronal dysfunction in worms, whole organism, C. elegans mechanosensory neurons, N-terminal huntingtin (AID 1599). To be noted: touch response, stronger effect = higher value.
The nature of experiment [11]: inhibitors of mitochondrial cytochrome c release, biochemical, purified mitochondria (AID 1603).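 Note: mouse liver mitochondria challenged with calcium chloride; signal normalized to the plate average as 100%.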 To be noted: stronger effect = lower value.
The nature of experiment [12]: inhibitors of polyQ protein aggregation (AID 1604). Conditions: polyglutamine-induced protein aggregation inhibition assay; stronger effect = higher value; tested at 2.5 µM.
Experiment [13] in a line: enhancers of glutamate uptake in motor neurons, MN-1 cell line (AID 1612).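 Note: tested at 1 µM final; 0% = mean of DMSO vehicle wells on each plate; positive means more glutamate uptake than control and negative means less.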 Conditions: MN-1 motor neuron cells, stronger effect = higher value.
Experiment [14] in a line: suppressors of polyglutamine aggregation in yeast, 75Q-TubH (AID 1616). To be noted: S. cerevisiae 75Q-TubH polyglutamine aggregation suppression; stronger effect = higher value.
Experiment [15] is described as follows: survival rescue of mitochondrial mutant cells in low glucose, primary screen, MELAS cybrids, Rieske KO mouse fibroblasts, CellTiter-Glo (AID 1508586;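 active = mean z-score across replicates of 1.96 or higher in either the MELAS or the Rieske mutant cell line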;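 note: z relative to plate mean and SD of compound and empty wells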).
Experiment [16] concerns the target NAD(+) hydrolase SARM1 (Homo sapiens) (UniProt Q6SZW1). Nature of the experiment: SARM1 TIR NADase inhibitors, cell lysate, NAD-Glo luminescence (AID 1508614;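 active = compound whose remaining NAD level is above about 45 nM, limit read from the data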;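 note: higher remaining NAD means stronger inhibition of SARM1 NADase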). Conditions: SAM-TIR HEK293T lysate NADase, at 1 µM, stronger effect = higher value.
The mark [17] stands for this setting: measured here: epithelial PC-3E GFP cell survival.
The mark [18] stands for this setting: measured here: mesenchymal TEM4-18 mCherry cell survival.
Setting [19] is: stronger effect = lower value, cell number ratio, induced over uninduced.
Where [20] appears, read: measured here: relative caspase fold change +Dox/-Dox.
Where [21] appears, read: measured here: total cells with miR-34 induction, stronger effect = lower value.
[22] abbreviates: measured here: total cells without miR-34 induction.
[23] abbreviates: MELAS cybrid survival, CellTiter-Glo 48 h, stronger effect = higher value.
Setting [24] is: Rieske KO mouse fibroblast survival, CellTiter-Glo 72 h.

“And” between values parts separate entries of the source, which are not always exact repeats. Identical values can stand only once. Records with an inconclusive call do not appear. For some assays here: Results with a measured potency or affinity are listed apart. The source made the active and inactive calls.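 Rule for the calls, unless noted: active = at least 20% inhibition of 6-phosphogluconate dehydrogenase activity; inactive = the rest.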

Sequence of 6-phosphogluconate dehydrogenase, decarboxylating (Homo sapiens) (P52209 whole entry, looked up): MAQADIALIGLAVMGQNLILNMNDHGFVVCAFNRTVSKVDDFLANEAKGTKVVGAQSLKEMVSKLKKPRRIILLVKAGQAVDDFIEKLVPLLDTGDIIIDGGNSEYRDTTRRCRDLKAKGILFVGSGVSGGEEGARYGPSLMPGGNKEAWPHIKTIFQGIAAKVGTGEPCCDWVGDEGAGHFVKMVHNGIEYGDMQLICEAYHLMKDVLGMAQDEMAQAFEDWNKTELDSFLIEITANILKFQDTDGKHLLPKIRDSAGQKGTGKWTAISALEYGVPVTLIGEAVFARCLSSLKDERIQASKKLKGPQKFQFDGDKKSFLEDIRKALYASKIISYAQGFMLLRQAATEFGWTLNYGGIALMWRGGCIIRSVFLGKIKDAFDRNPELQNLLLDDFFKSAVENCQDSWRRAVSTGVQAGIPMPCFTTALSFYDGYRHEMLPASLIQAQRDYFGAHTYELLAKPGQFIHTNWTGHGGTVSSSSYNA
Sequence of NAD(+) hydrolase SARM1 (Homo sapiens) (Q6SZW1 whole entry, looked up): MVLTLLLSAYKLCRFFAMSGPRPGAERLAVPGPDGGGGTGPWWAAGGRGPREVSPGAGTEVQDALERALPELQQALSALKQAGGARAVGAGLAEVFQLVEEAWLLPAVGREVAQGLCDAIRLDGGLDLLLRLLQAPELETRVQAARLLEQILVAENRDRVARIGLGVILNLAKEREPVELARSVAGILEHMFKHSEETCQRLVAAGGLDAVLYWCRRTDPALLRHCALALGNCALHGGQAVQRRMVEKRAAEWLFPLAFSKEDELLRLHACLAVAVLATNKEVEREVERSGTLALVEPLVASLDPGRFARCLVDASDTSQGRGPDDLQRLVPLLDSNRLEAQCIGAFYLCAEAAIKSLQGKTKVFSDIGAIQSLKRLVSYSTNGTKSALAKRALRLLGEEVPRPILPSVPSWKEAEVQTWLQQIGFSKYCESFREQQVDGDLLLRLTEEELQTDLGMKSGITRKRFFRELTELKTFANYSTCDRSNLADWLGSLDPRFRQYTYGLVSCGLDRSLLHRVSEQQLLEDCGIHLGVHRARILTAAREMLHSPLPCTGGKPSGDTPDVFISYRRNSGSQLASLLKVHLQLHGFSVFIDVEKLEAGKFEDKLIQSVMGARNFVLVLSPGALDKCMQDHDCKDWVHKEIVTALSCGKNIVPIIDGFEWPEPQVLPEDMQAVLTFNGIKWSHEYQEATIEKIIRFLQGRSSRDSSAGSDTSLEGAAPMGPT

As for `COc1cc(OC)c(-c2c(OC)cc(OC)cc2OC)c(OC)c1`, the inhibition in [1] was 11.7% (inactive). Moreover, the red/green cell ratio (normalised) in [2] is 1.06 (inactive). For the same compound, the normalised cell number in experiment [2] (setting [17]) amounted to 0.99; in experiment [2] (setting [18]), 1.04.

As to `CC(=O)c1ccc[nH]1`, in experiment [1], the inhibition is 13.8% (inactive). Besides, in experiment [2], the red/green cell ratio (normalised) was 0.97 (inactive). The normalised cell number in experiment [2] (setting [17]) came to 1.06; in experiment [2] (setting [18]), 1.03.

As to `O=c1ccc2ccc(O)cc2o1`, the inhibition in experiment [1] was 5.77% (inactive). In experiment [2], the red/green cell ratio (normalised) was 0.88 (inactive). Besides, the normalised cell number in experiment [2] (setting [17]) came out at 1.05; in experiment [2] (setting [18]), 0.93.

Take `COc1cc2c(cc1OC)C1C(=O)c3c(cc4c(c3O)C=CC(C)(C)O4)OC1CO2` (stereo unspecified): in [1], the inhibition was 7.64% (inactive). Further, in experiment [2], the red/green cell ratio (normalised) was 0.76 (inactive). The normalised cell number worked out at 1.04 in [2] (setting [17]) and 0.79 in experiment [2] (setting [18]).

As for `CCCCCC1C(=O)CCC1CC(=O)OC` (stereo unspecified), in experiment [1], the inhibition was 6.35% (inactive). In addition, the red/green cell ratio (normalised) in [2] is 0.86 (inactive). Also, the normalised cell number came to 1.26 in experiment [2] (setting [17]) and 1.08 in experiment [2] (setting [18]).

For `COc1cc(/C=C/C(=O)O)ccc1O`, in [3], the parasite load remaining is 186% (inactive). In [3], this compound gave a viability of 69.3%. For the same compound, the inhibition in experiment [1] is 3.09% (inactive). For the same compound, the red/green cell ratio (normalised) in experiment [2] is 1.05 (inactive). The figures for the normalised cell number in [2] (setting [17]) and in experiment [2] (setting [18]) were 1 and 1.05, respectively. Besides, in [4], the outcome was inactive. For the same compound, the luciferase signal in experiment [5] was 48 AU (inactive).

For the compound `O=C(O)/C=C/c1ccc(O)c(O)c1`, in [1], the inhibition is 7.04% (inactive). Also, the red/green cell ratio (normalised) in experiment [2] is 1.06 (inactive). Besides, the normalised cell number was 1 in experiment [2] (setting [17]) and 1.06 in [2] (setting [18]). The fold change in experiment [6] (setting [19]) is 0.967 (inactive) and 0.99 (inactive); in experiment [6] (setting [20]), 2.48 and 1.11. The cell count in experiment [6] (setting [21]) is 10100 and 5830; in experiment [6] (setting [22]), 10400 and 5890. Moreover, the luciferase signal in experiment [5] is 32 AU (inactive). Moreover, in experiment [7], the z-score is -0.81 (inactive).

With `CC[C@H]1OC(=O)[C@H](C)[C@@H](O[C@H]2C[C@@](C)(OC)[C@@H](O)[C@H](C)O2)[C@H](C)[C@@H](O[C@@H]2O[C@H](C)C[C@H](N(C)C)[C@H]2O)[C@](C)(O)C[C@@H](C)/C(=N\OCOCCOC)[C@H](C)[C@@H](O)[C@]1(C)O`, the inhibition in [8] was 1.74%; in experiment [1] it was 16.8% (inactive). Also, the score in [9] was 0.81. The same compound yielded a rescue above control in experiment [10] of 1.9. In addition, the cytochrome c release ratio in experiment [11] worked out at 0.93. In addition, the inhibition of aggregation in experiment [12] came to 60.6%. The glutamate uptake change in [13] is 2.1%. Also, the aggregation suppression score in experiment [14] was determined as 0.306. Moreover, in experiment [3], the parasite load remaining was 160% (inactive) and 51.6% (inactive). Also, the viability in experiment [3] was 87.6% and 99.8%. The red/green cell ratio (normalised) in experiment [2] was 1 (inactive). For the same compound, the normalised cell number in experiment [2] (setting [17]) and in [2] (setting [18]) was 1.13 each time. Besides, the compound was called inactive in experiment [4]. Further, the results for the fold change in experiment [6] (setting [19]) and in [6] (setting [20]) were 0.869 (inactive) and 4.54, respectively. The cell count came to 10400 in experiment [6] (setting [21]) and 12000 in experiment [6] (setting [22]). Besides, the figures for the z-score in [15] (setting [23]) and in experiment [15] (setting [24]) were -0.323 (inactive) and -0.397, respectively. For the same compound, the remaining NAD in experiment [16] is 10 nM (inactive). For the same compound, the luciferase signal in experiment [5] was 84 AU (inactive).

For `COc1ccc(C(C)=O)c(O)c1`, the inhibition in experiment [1] was 10.4% (inactive). Further, the red/green cell ratio (normalised) in [2] is 0.98 (inactive). Also, the results for the normalised cell number in [2] (setting [17]) and in experiment [2] (setting [18]) were 0.95 and 0.94, respectively. The fold change is 0.902 (inactive) in experiment [6] (setting [19]) and 0.777 in [6] (setting [20]). Further, the cell count in experiment [6] (setting [21]) amounted to 9270; in experiment [6] (setting [22]) it was 10300. In addition, the z-score was -0.383 (inactive) in experiment [15] (setting [23]) and 0.53 in experiment [15] (setting [24]). In [5], the luciferase signal was 24 AU (inactive).

(Values after PubChem BioAssay.)
